By inhibition is commonly meant the relative decrease from the control value, in per cent.

Screen size: about 290,000 compounds; about 370 (0.13%) were called active. This excerpt belongs to a sample that is enriched for actives. Measured potencies and affinities stand elsewhere. Unmarked numbers belong to inactive results.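 The calls were made as follows: active = spots per cell inhibited over 60%, with over 100 cells counted and total cytoplasm intensity under 500,000; inconclusive = wells with under 100 cells, flagged as likely toxic; inactive = the rest.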

Chain of G-protein coupled receptor 55 (Homo sapiens) (Q9Y2T6 whole entry, looked up): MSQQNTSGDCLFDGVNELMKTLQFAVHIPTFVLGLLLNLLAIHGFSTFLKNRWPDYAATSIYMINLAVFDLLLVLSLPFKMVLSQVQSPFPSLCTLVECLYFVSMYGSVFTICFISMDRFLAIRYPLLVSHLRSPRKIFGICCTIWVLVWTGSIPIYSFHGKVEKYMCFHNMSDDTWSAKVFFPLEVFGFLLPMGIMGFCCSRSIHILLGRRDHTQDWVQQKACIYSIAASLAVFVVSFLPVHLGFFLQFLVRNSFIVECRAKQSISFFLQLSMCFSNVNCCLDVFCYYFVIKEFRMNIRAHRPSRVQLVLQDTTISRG

This test concerns the target G-protein coupled receptor 55 (Homo sapiens) (UniProt Q9Y2T6). In words: inhibition of LPI-stimulated GPR55 beta-arrestin translocation – imaging, U2OS, beta-arrestin-GFP, LPI agonist, primary screen (AID 2013).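 Also: U2OS cells stably carrying GPR55 and arrestin-GFP stimulated by 5 µM LPI near EC80; imaged beta-arrestin-GFP aggregate spots per cell after agonist stimulation; plate controls were LPI-stimulated DMSO wells for no effect and DMSO wells without LPI for full effect.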 The note with it: LPI antagonism, at 10 µM, active compounds read high.
For `CCN1CCN(CCNC(=O)c2ccc(/C=C3/Sc4ccccc4N(Cc4cccc(Cl)c4)C3=O)cc2)CC1`, the inhibition was 7.6%. The result for `O=C(N1CCCC1)C(F)(F)Oc1ccc(F)cc1` reads 10.6%. The result for `COc1ccc2cc(C(=O)C3CCCN(C(=O)c4cc5nc(C)cc(C)n5n4)C3)ccc2c1` (configuration not stated) reads -6.7%. With `O=C(c1ccccc1)N(Cc1ccccc1)Cc1ccccc1`, the inhibition is 11.6%. The result for `N=c1c2c(ncn1Cc1ccco1)Oc1c(ccc3ccccc13)C2c1ccccc1` (configuration not stated) reads 65.9% (active); that for `C=CCN1C(=O)N/C(=C/c2ccc(C)o2)C1=O`, 6.7%.

As for `C=CCOc1ccc(/C=N/NC(=O)CN2CCOCC2)cc1OCC`, the inhibition was -14.5%.

Regarding `Nc1nc(C23CC4CC(CC(Cl)(C4)C2)C3)cs1`, the inhibition is -9.3%. The result for `O=C(NCc1ccccn1)c1ccc(CNS(=O)(=O)c2cccc(C(F)(F)F)c2)cc1` reads 3.1%. The result for `Cc1cc(C)n(CC(=O)N/N=C/c2cccs2)n1` reads 7.5%; that for `O=C(OCc1nnc(-c2ccccc2)o1)C12CC3CC(CC(Br)(C3)C1)C2`, 0.4%. As to `O=C(NCc1ccco1)C(=O)NCC1OCCN1C(=O)c1ccc(Cl)cc1` (configuration not stated), the inhibition was 2.4%. For the compound `O=C1C=CC(=O)N1Cc1ccccc1`, the inhibition was -45%.

For the compound `CN1C2CCC1/C(=C\c1ccccc1)C(=O)/C2=C\c1ccccc1`, the inhibition was 15.1%. The result for `COc1ccccc1N1CCN(C(=O)c2cc3c(s2)CCCCC3)CC1` reads 6.6%; that for `CCOC(=O)C1=C(C)NC(C)=C(C(=O)OCC)C1c1ccc(C)o1`, 10.1%. The figure for `Cc1ccc(C(C)C)c(OCC(O)CN2CCc3ccccc3C2)c1` (configuration not stated) is 2.1%; for `Cc1ccccc1CC(=O)N1CCN(C(=O)C2CCCO2)CC1` (configuration not stated) it is 10.1%.

Regarding `CCCc1ccc(Oc2cn[nH]c2-c2ccc(O)c(C)c2O)cc1`, the inhibition was 20.9%. In the case of `CC(=O)N1CCN(c2ccc(NC(=O)c3ccc(F)cc3)cc2)CC1`, the inhibition was 4.7%. The figure for `O=C(Nc1cccc(F)c1)NC1CCN(Cc2ccccc2)CC1` is 6%. With `CCCCNC(=O)C(Sc1ccccc1)c1ccccc1` (configuration not stated), the inhibition was -9.3%. As for `CCOC(=O)C1=C(c2ccccc2)NC(=O)NC1c1ccc(OC)cc1OC` (configuration not stated), the inhibition was 11.3%.

Take `Cc1ccccc1NC(=S)N(CCCN1CCOCC1)Cc1cccs1`: the inhibition was 54.6%. The result for `N=c1c2c(-c3ccccc3)c(-c3ccccc3)n(Cc3ccco3)c2ncn1CCO` reads 58.3%. Consider `O=C(N/N=C/c1ccoc1)c1ccccc1O`, for which the inhibition was -2.7%.

With `Oc1ccc(-c2n[nH]c(C(F)(F)F)c2-c2ccccc2)c(O)c1`, the inhibition was 20.9%. Take `O=C(CNC1CCCCC1)N1CCc2ccccc2C1`: the inhibition is -1.3%. The figure for `Cc1nn(C(C)(C)C)c(OC(=O)c2ccco2)c1Sc1ccccc1` is 7%. For the compound `CC1(C)CC(=O)C=C(NCC2CCCO2)C1` (configuration not stated), the inhibition was 3.1%.

Take `COc1cccc(C(c2nnnn2Cc2ccco2)N2CCN(c3cccc(C)c3C)CC2)c1OC` (configuration not stated): the inhibition is 99.7% (active). The figure for `CCc1nnc(NS(=O)(=O)c2ccc(NC(=O)Nc3ccc(OC)cc3)cc2)s1` is -0.7%.

For the compound `CCc1ccccc1NS(=O)(=O)c1c(C(=O)N2CCCCCC2)c(C)n(C)c1C`, the inhibition was 3.1%.

Regarding `CC(C)(C)c1ccc(CN(Cc2ccco2)Cc2nnnn2C2CCCC2)cc1`, the inhibition was 19.2%. The result for `COC(=O)C1C(C(=O)OC)C1(c1ccccc1)c1ccccc1` (configuration not stated) reads 5.7%. The result for `Cc1cc(NC(=O)CSc2nnc(C)o2)no1` reads 4.5%. The result for `Cc1[nH]nc(SCC(=O)N2CCCCC2)c1[N+](=O)[O-]` reads -23.3%; that for `COc1ccc(C(=O)NC(=S)Nc2ccccc2N2CCOCC2)cc1Br`, 0.4%; that for `CC(C)NC(=S)NN(c1ccccc1)c1ccccc1`, 11.8%. Regarding `O=C(Cn1cnc2ccccc2c1=O)Nc1cccc(-c2nnc3n2CCCCC3)c1`, the inhibition was -5.4%. The result for `Cc1cc(C)nc(NS(=O)(=O)c2ccc(NC(=O)C3CC3)cc2)n1` reads 0%. For the compound `O=S(=O)(c1ccccc1F)N1CCC(c2nc3ccccc3[nH]2)CC1`, the inhibition was -18.2%. Take `COc1ccc(-n2cnnc2SCC(=O)Nc2ccc(C(N)=O)cc2)cc1`: the inhibition was -2.8%. For `COCCN(CCOC)C(=S)Nc1ccccc1`, the inhibition is 12.7%. The figure for `O=C(O)CSc1ncnc2scc(-c3ccccc3)c12` is 3.8%. Turning to `O=C(O)c1ccc2c(c1)S(=O)(=O)N=C1CCCCCN12`, the inhibition was 16.8%. The result for `CN1C2CCC1/C(=C\c1ccccc1Cl)C(=O)/C2=C\c1ccccc1Cl` reads -4.7%. Regarding `CC(=O)Nc1ccccc1Oc1ccccc1`, the inhibition was -4.1%. As for `Cc1ccc2c(c1)C1(C(=O)N2C)N2CC3(C)CN1CC(C)(C2)C3=O` (configuration not stated), the inhibition was -15.5%. The result for `CCCN1C2CCCC1CC(NC(=O)c1cc(OC)cc(OC)c1)C2` (configuration not stated) reads 4.9%; that for `CCOC(=O)c1c(-c2ccccc2)oc2ccc(O)c(CN3CCOCC3)c12`, 34.5%. For `COc1ccc(C)cc1NC(=O)CCNS(=O)(=O)c1cccc2nonc12`, the inhibition was 6.9%.

As to `CCCn1cc(CN2CCC(n3nccc3NC(=O)c3ccc4c(c3)OCO4)CC2)c(C)n1`, the inhibition is 6%. `CCOC(=O)CC1C(=O)NCCN1c1nc2ccc(C)cn2c(=O)c1/C=C1\SC(=S)N(C(C)CC)C1=O` (configuration not stated): the inhibition is 70.2% (active). The figure for `Cc1cc(CSc2ccccc2)ccc1NC(=O)COc1ccccc1C` is 5.6%; for `N=c1c(C(=O)NC2CCCC2)cc2c(=O)n3ccccc3nc2n1C1CCCC1` it is 8.6%; for `Cn1nc(-c2ccccn2)nc2c(=O)n(C)c(=O)nc1-2` it is 45.9%.

For the compound `COC(=O)C1=C(C)N(Cc2ccccc2)C(=S)N[C@H]1c1cccc(F)c1`, the inhibition is 18.7%. Consider `COc1ccc(NC(=O)C(Cl)=C(Cl)Cl)cn1`, for which the inhibition is 6.1%. The figure for `N#C/C(=C\c1ccccc1Br)C(=O)NC1CC1` is -17.2%.

Regarding `CCOc1ccc(N(C)S(=O)(=O)c2ccc3[nH]cc(C(=O)NCC4CCCO4)c(=O)c3c2)cc1` (configuration not stated), the inhibition was 8.3%.

For the compound `O=C(Nc1ccc(C(O)(C(F)(F)F)C(F)(F)F)cc1)c1ccc(Cl)c([N+](=O)[O-])c1`, the inhibition was 88.6% (active). With `COc1cccc(-c2cc(=O)c3cc(NC(=O)c4ccc(Cl)cc4)ccc3[nH]2)c1`, the inhibition was -2.5%. As for `Cc1cc(SCc2ccc(Br)cc2)nc(=O)[nH]1`, the inhibition is -5.2%. For the compound `O=C(Nc1ccc(N2CCOCC2)cc1)c1cc(-c2ccncc2)nc2ccccc12`, the inhibition was 15.8%. The figure for `O=C1C(=O)c2ccc(-c3ccccc3)cc2-c2ccccc21` is -5.5%. The result for `Cc1ccc(OCC(=O)N/N=C/C=C/c2ccco2)cc1C` reads -3.3%; that for `Cc1cccc(C)c1NC(=O)CN(C)CC(=O)Nc1cc(Cl)ccc1C#N`, 6.8%. The figure for `COc1ccccc1N1CCN(C(=O)NC23CC4CC(CC(C4)C2)C3)CC1` is 6.5%; for `Cc1ccc(Cn2c(SCC(=O)Nc3cccc(C)n3)nc3c2c(=O)n(C)c(=O)n3C)cc1` it is 4.3%; for `c1ccc2c(c1)OCC(c1csc3ncnc(N4CCCC4)c13)O2` (configuration not stated) it is 26.4%. Consider `COC(=O)c1ccccc1NC(=S)NC(=O)c1ccc2c(c1)OCO2`, for which the inhibition is 7.9%. Turning to `CC(=O)C1=C(C)NC(SCC(=O)c2ccc(F)cc2)=C(C#N)C1c1ccco1` (configuration not stated), the inhibition is 16.8%. The result for `C=CCn1c(O)c(C2=c3ccccc3=NC2=O)sc1=Nc1ccc(O)cc1` reads 5.2%; that for `COc1ccccc1CNC(=O)CSc1nc2ccccc2c(=O)n1CCCN1CCOCC1`, 1.4%. Regarding `C=CCN(C(=O)CNC(=O)c1ccco1)C(C(=O)NC1CCCCC1)c1ccc(OC)cc1` (configuration not stated), the inhibition is -13.5%. The result for `O=C1NCC(c2ccccc2)C1C(=O)N/N=C/c1ccc(Cl)s1` (configuration not stated) reads 5.1%. The result for `CCCc1nnc2n1N=C(c1ccc(-c3cc(Cl)ccc3Cl)o1)CS2` reads -0.8%; that for `COc1cc(S(=O)(=O)Nc2ccccc2)ccc1N=Cc1c(C)[nH]n(-c2ccc(C)cc2)c1=O`, 7.7%; that for `CC(=O)N(C1=C(O)c2ccccc2C(=O)C1=O)C1CCCCC1`, -3.7%. The figure for `O=C(c1csc2ccccc12)n1cccn1` is -12.1%. Consider `Cc1c(C(=O)NC2CCCCC2C)oc2ccccc12` (configuration not stated), for which the inhibition was 0.8%. `CC(C)CC1(C)NC(=O)N(Cc2cc([N+](=O)[O-])cc3c2OCOC3)C1=O` (configuration not stated): the inhibition is -6.2%. With `Cn1c(-c2sccc2OCc2ccccc2)n[nH]c1=S`, the inhibition was 6.8%.

Take `N=C1S/C(=C\c2ccccc2F)C(=O)N1c1ccc(F)cc1`: the inhibition was 7.1%. The figure for `O=C(NC12CC3CC(CC(C3)C1)C2)c1ccc([N+](=O)[O-])o1` is 1.3%; for `O=C(N1CCOCC1)C1(c2ccc(Cl)cc2)CCCC1` it is 44.4%; for `CC(C)(C)n1nnnc1C(c1cccnc1)N(Cc1ccccc1)Cc1cccs1` (configuration not stated) it is 59.7%. For the compound `N#Cc1c(N)nc2c(c1-c1ccccc1)CCCC2`, the inhibition is 14.6%. The result for `O=C(Nc1nc(-c2ccc(Cl)cc2Cl)cs1)c1ccc(OCC2CCCO2)cc1` (configuration not stated) reads 96% (active); that for `COc1ccc(C2CC(c3ccc(F)cc3)=NN2c2ccccc2)cc1OC` (configuration not stated), 1.5%; that for `O=C1C2C3C=CC(C3)C2C(=O)N1CCCCCCN1C(=O)C2C3C=CC(C3)C2C1=O` (configuration not stated), 12%. The figure for `CCc1nonc1NC(=O)c1oc2ccccc2c1C` is 10%.

On to `O=C(COc1ccc(Br)cc1)NC(=S)Nc1ccccc1N1CCOCC1`, for which the inhibition was 0.7%. With `CCn1c(SCC(=O)Nc2ccc(OC)cc2)nnc1-c1ccco1`, the inhibition is 2.2%.

Consider `COc1cccc(NC(=O)C(=O)N/N=C/c2ccc3c(c2)OCO3)c1`, for which the inhibition is 14.8%.

Take `COc1cccc(N2CCN(c3ncnc4c3[nH]c3ccc(F)cc34)CC2C)c1` (configuration not stated): the inhibition is 91.8% (active).

Source of the values: PubChem BioAssay AID2013 (Sanford-Burnham Center for Chemical Genomics, 2009).
